An excerpt weighted towards active compounds, which were near 8.1% of everything screened.
KB-V1 MDR tox: kills drug-selected multidrug resistant KB-V1 cells; KB-V1 MDR cells viability, CellTiter-Glo, 72 h; Potency, µM (series often up to 46.1 µM), hits mostly cytotoxic; actives 3.4% (n = 400,000); AID 1347076; also: % is scaled to controls: 0 for no effect and ±100 for the full control effect; nearly all actives have a fitted effect of over 60% in size
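Cells of the MDR subline KB-V1 are plated, dosed with compound at multiple concentrations, and incubated 72 h at 37 degrees C; CellTiter-Glo is then added and luminescence read after 10 min.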
MCF10A rerep: inducers of DNA re-replication in MCF 10A breast cells. MCF 10A DNA re-replication, Hoechst nuclear intensity, 48 h. Potency, µM (titrated, usually from 46.1 µM), inactives show top-dose activity, positive = re-replication, usual class: activators. actives 2.9% (n = 350,000). AID 624296; also: % of control where 0% means no effect; nearly all actives have a fitted effect of over 50% in size
ELG1 DNA repair: blocks ELG1-dependent DNA repair in HEK293T cells. HEK293T ELG1-luciferase reporter, luminescence, 16 h; DNA damage induced by 5-fluorouridine. Potency, µM (doses to about 46.1 µM), for the others: at the top dose activity change, negative = inhibition, hits mostly inhibitors. actives 2.3% (n = 330,000). AID 504467; also: % is scaled to controls: 0 for no effect and ±100 for the full control effect; nearly all actives have a fitted effect of over 55% in size
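5-Fluorouridine DNA damage + compound/DMSO, 2,000 cells/well, 16 h, 37 °C/5% CO2. ONE-Glo, 30 min RT, luminescence. Readout = decrease in reporter signal.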
SW480 rereplic: DNA re-replication induction in SW480 cells; SW480 DNA re-replication, Hoechst DNA content imaging, 48 h; Potency, µM (doses to about 46.1 µM), without a hit: at the top dose re-replication activation, usual class: activators; actives 1.8% (n = 340,000); AID 624297; also: % of control where 0% means no effect; nearly all actives have a fitted effect of over 55% in size
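250 cells/well; 23 nL cpd via pin tool; 48 hr, 37 C, 5% CO2; Hoechst 40 min; imager read of total nuclear intensity, ex 405/em 500-530 nm.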
KB-3-1 cytotox: KB-3-1 parental cell cytotoxicity; KB-3-1 viability, CellTiter-Glo ATP luminescence, 72 h; actives 1.4% (n = 400,000); Potency, µM (titrated, usually from 46.1 µM), most hits filed as cytotoxic; also: % is scaled to controls: 0 for no effect and ±100 for the full control effect; nearly all actives have a fitted effect of over 60% in size
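Multi-concentration cytotoxicity screen in KB-3-1 cells grown in DMEM lacking phenol red with 10% FBS. After 72 h at 37 °C with compound, ATP-dependent luminescence was recorded.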
* marks the source's active call; other numbers are inactive results; i = inactive; ? = inconclusive; / = no result shown; ! = not active in a repeat. Calls follow the shape of the dose curve; as a rule, active = well fitted curve in the direction sought with a large enough effect; inconclusive = small, poorly fitted or top-dose-only effect, or another doubt; inactive = no such curve, though single readings can be large; an effect the other way counts as inactive or inconclusive. Potency is read from the fitted curve at half-maximal effect.

SMILES | KB-V1 MDR tox | MCF10A rerep | ELG1 DNA repair | SW480 rereplic | KB-3-1 cytotox
COC(=O)c1ccc(C(NC(=O)OCc2ccccc2)/C(F)=C/[C@@H](C)C(=O)NCc2ccc(OC)c(OC)c2)cc1 (stereo not given in full) | i | ? | 18µM* | 16µM* | ?
COC(=O)c1c(-c2ccc(S(C)(=O)=O)cc2)sc2cc(OC)ccc12 | ? | 19% | ? | -1% | i
Cc1nc(Sc2ccc(Br)cc2)c(C#N)c(C)c1[N+](=O)[O-] | ? | 21µM* | -5% | 18% | ?
O=C(Cc1cccs1)Nc1ccccc1-c1nc2ccccc2[nH]1 | ? | 13µM* | ? | 12µM* | ?
COc1ccc(NC(=O)c2cc3c([nH]c4ccccc43)c(C)n2)cc1 | i | 27% | -19% | -6% | i
CCN(CC(=O)Nc1ccc(NC(C)=O)cc1)C(=O)c1ccc(Sc2nncn2C)c([N+](=O)[O-])c1 | i | / | / | / | i
C=CCN(c1ccccc1OC)S(=O)(=O)c1cccc(C(=O)OCC(=O)c2c[nH]c3ccccc23)c1 | 12µM* | -41% | 23µM* | ? | ?
CCc1cc2c(N=Nc3c(O)[nH]c4ccccc34)ncnc2s1 | 6.5µM* | ? | 9% | -9% | ?
O=C(CCl)N1N=C(c2ccco2)CC1c1ccco1 (stereo not given) | ? | ? | ? | 21µM* | ?
c1ccc(-c2nc3ccccc3[nH]2)nc1 | i | -23% | ? | 21% | i
CCOCCc1nn2c(=O)cc(COC(=O)c3ccccc3OC)nc2s1 | i | / | / | / | i
COC(=O)CC(=O)CSc1nc2cc(C(=O)NCC(C)C)ccc2c(=O)n1CCc1ccccc1 | i | / | / | / | i
Oc1cccc2ccc(/C=C/c3ccccc3Br)nc12 | ? | ? | ? | 6.5µM* | ?
O=C(CSC1=Nc2ccccc2C2=NC(Cc3ccccc3)C(=O)N12)Nc1ccccc1C(F)(F)F (stereo not given) | i | / | / | / | i
COC(=O)c1cc(S(=O)(=O)NCc2cc(OC)c(OC)c(OC)c2)cn1C | i | -8% | 5% | -10% | i
Cc1nn(-c2ccc(F)cc2)c(-n2cccc2)c1C(=O)NCCCN1CCN(c2cccc(Cl)c2)CC1 | 10µM* | / | / | / | ?
Cc1cc(C)cc(N(CC(=O)NCc2ccccc2Cl)S(=O)(=O)c2c(C)noc2C)c1 | i | / | / | / | i
NC(=O)C1CCN(C(=O)COc2ccc3c(c2)oc(=O)c2ccccc23)CC1 | i | -26% | 2% | -20% | i
CCOC(=O)N1CCN(S(=O)(=O)c2ccc(F)c(C(=O)Nc3ccc(C)c(Cl)c3)c2)CC1 | ? | ? | ? | 19% | i
CCOC(=O)C1(Cc2cccc(OC)c2)CCN(Cc2cccc(OC)c2O)CC1 | 5.2µM* | ? | ? | 20% | ?
Cc1ccc(NC(=S)NNc2ncc(C(F)(F)F)cc2Cl)c(C)c1 | i | 3% | 21µM* | 12% | i
Cc1csc(-c2ccc3cc(Cl)cc(Cl)c3n2)n1 | i | / | / | / | i
CC1(C)CC(=O)c2cc(C(=O)Nc3ccccc3Cl)c(=O)n(-c3ccc(Cl)cc3)c2C1 | i | / | / | / | i
CCCCNc1c(-c2ccc(SC(C)CC)cc2)nc2ccccn12 (stereo not given) | 13µM*! | ? | ? | ? | 18µM*!
O=C(NCc1cccc(C(F)(F)F)c1)c1cc(-c2ccccc2)nn1CC1CC(c2cccnc2)=NO1 (stereo not given) | i | 9% | / | ? | ?
SMILES | KB-V1 MDR tox | MCF10A rerep | ELG1 DNA repair | SW480 rereplic | KB-3-1 cytotox
COc1cc(-c2cnc3c(NC=O)cc(-c4ccc(C)cc4)cn23)cc(OC)c1OC | 0.58µM* | / | / | / | 0.16µM*
O=C(COc1ccccc1)Nc1cccc(-c2nc3cc4ccccc4cc3[nH]2)c1 | 9.2µM* | 15µM* | ? | ? | ?
C[C@H]1COC(=O)[C@H](NC(=O)OCC2c3ccccc3-c3ccccc32)C/C=C\C[C@H](CC(=O)N(CCO)Cc2ccccc2)C(=O)N1 | i | ? | 26µM* | ? | i
COc1ccccc1NC(=O)CSc1nnc(Cc2ccccc2)o1 | i | 0% | / | -17% | i
CCc1ccc(S(=O)(=O)N2c3ccc(C)cc3C3CN(C)CCC32)cc1 (stereo not given) | 21µM* | ? | 8% | 3% | i
CCOC(=O)C1CCCN(C2=NC(=O)/C(=C/c3ccc(OC)c(OC)c3)S2)C1 (stereo not given) | i | -2% | -8% | 4% | i
CCOC(=O)CC/C(=N\NC(N)=O)c1ccc(OC)c(Cl)c1 | 8.2µM* | -2% | 29% | -4% | i
COc1ccccc1N(C)S(=O)(=O)c1ccc(C(=O)Nc2ccncc2)cc1 | i | ? | 12µM* | -5% | i
CCc1nc2ccc(C(=O)NCc3ccccc3C)cc2nc1CC | i | / | / | / | i
COC(=O)c1sc(NC(=O)COc2ccc(OC)cc2)nc1C | ? | -2% | / | 4% | i
Cn1cc(S(=O)(=O)N2CCCCC2)cc1C(=O)Nc1cccc(C#N)c1 | i | / | / | / | i
O=C(CCCCn1c(=O)c2ccccc2n(Cc2ccc(F)cc2)c1=O)NCc1ccco1 | 5.8µM* | 18µM* | ? | ? | 12µM*
COC(=O)c1c(C(=O)OC)c(-c2ccc(Cl)c(Cl)c2)n2c1CCC2 | i | ? | ? | -5% | i
CCCCOc1ccc(Cc2c(Cl)nc(SC)nc2N2CCOCC2)cc1 | 21µM* | 15% | -7% | 4% | i
CN(C)CCCN(C(=O)CCc1ccccc1)c1nc2c(F)cccc2s1 | i | 2% | 2% | 20% | i
COc1ccc(CCNC(=O)c2ccc(CS(=O)(=O)c3ccc(Cl)cc3)o2)cc1OC | 2.6µM* | 28% | ? | ? | i
Cc1cc(C)c(NC(=O)c2cccc3c2C(=O)N(C2CCCCC2)C3)c(C)c1 | ? | ? | -19% | -7% | 21µM*
CC(/C=N/N1CCN(c2ccccc2)CC1)=C\c1ccccc1 | i | 2% | ? | -2% | i
COc1cc2c(=O)n(Cc3ccccc3)c(=O)n(CC(=O)Nc3cc(C(F)(F)F)ccc3Cl)c2cc1OC | i | / | / | / | i
COc1ccc(NC(=O)c2cc(C)no2)cc1Cl | i | 9% | 24% | 17% | i
COc1ccccc1C1=CC(=O)C[C@H](c2ccc(Cl)cc2)C1 | i | 22% | ? | ? | i
COc1ccc(S(=O)(=O)Nc2cccc3c2O[C@H](CN(C)C(=O)Nc2ccccc2)[C@@H](C)CN([C@H](C)CO)C3=O)cc1 | i | -56% | 1% | -13% | i
CC(=O)Nc1nc(C)c(-c2csc(Nc3ccc(O)cc3)n2)s1 | i | 18µM* | ? | ? | 8.2µM*
NC(=O)C1CCN(C2=C(Cl)C(=O)c3ccccc3C2=O)CC1 | ? | 13µM* | ? | ? | ?
CCCCOc1ccc(S(=O)(=O)Nc2ccc(NC(C)=O)cc2)cc1 | 21µM* | 19% | -23% | -3% | ?
COCCN(C(=O)COC(=O)c1ccc(Cl)nc1)c1c(N)n(Cc2ccccc2)c(=O)[nH]c1=O | i | -2% | 17% | -11% | i

Screens (PubChem BioAssay)
